Test results reported in PubChem BioAssay (NCI).
This is part of a sample that, as a whole, favours compounds with a hit. Of some 83,000 tested, about 20% had one in any assay.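 The endpoint reported here, percent growth, reads 100 for growth as untreated, 0 for no net growth and -100 for all cells dead.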 Activity calls are given as the source filed them. Rule for the calls: active = growth percent below 10; inactive = the rest.

Key:
Test in all cases: NCI-60 one-dose screen, 48 h (100 = growth as untreated, 0 = no growth, -100 = all killed)
Settings in all cases: 10 µM unless noted
T-47D breast = test system: T-47D breast
BT-549 breast = test system: BT-549 breast
MDA-MB-435 melanoma = test system: MDA-MB-435 melanoma
SW-620 colon = test system: SW-620 colon
MCF7 breast = test system: MCF7 breast
HCT-116 colon = test system: HCT-116 colon
HCC-2998 colon = test system: HCC-2998 colon
KM12 colon = test system: KM12 colon

Measured: growth

CCNc1ccc(-c2nc3ccccc3n3cccc23)cc1
inactive: T-47D breast 55.1% | BT-549 breast 90.4% | MDA-MB-435 melanoma 80.7% | SW-620 colon 92.5% | MCF7 breast 34.4% | HCT-116 colon 88.9% | HCC-2998 colon 92.4% | KM12 colon 72.8%

COc1cc(NC(=O)c2cncnc2Nc2ccc3c(ccn3Cc3ccccn3)c2)cc(OC)c1
active: MDA-MB-435 melanoma -6.69%
inactive: T-47D breast 45.3% | BT-549 breast 34.9% | SW-620 colon 23.6% | MCF7 breast 31.2% | HCT-116 colon 18.2% | HCC-2998 colon 67.8% | KM12 colon 33.7%

CCOC(=O)c1c(C)nc2ccccc2c1/C=C/c1ccccc1
inactive: T-47D breast 25.7% | BT-549 breast 61.7% | MDA-MB-435 melanoma 70.2% | SW-620 colon 91.1% | MCF7 breast 65.5% | HCT-116 colon 59.5% | HCC-2998 colon 87.2% | KM12 colon 71.8%

CCOC(=O)C1=C(C)C(Cl)=N/C1=C\c1[nH]c(Cl)c(C)c1C(=O)OCC
inactive: T-47D breast 94.9% | BT-549 breast 91.2% | MDA-MB-435 melanoma 103% | SW-620 colon 106% | MCF7 breast 90.3% | HCT-116 colon 84.5% | HCC-2998 colon 130% | KM12 colon 100%

Cc1nnc(-c2ccc3c(c2)nc(/C=C/c2ccccc2)n3C2CCCCC2)o1
inactive: T-47D breast 52% | BT-549 breast 81% | MDA-MB-435 melanoma 83.8% | SW-620 colon 111% | MCF7 breast 77.1% | HCT-116 colon 64.5% | HCC-2998 colon 87.7% | KM12 colon 85.1%

C=C(C)[C@@H]1CC[C@]2(C)[C@H](CC=C3[C@@H]4CC(C)(C)CC[C@]4(CO)CC[C@]32C)[C@@]1(C)CCCN
active: T-47D breast -26.5% | MDA-MB-435 melanoma -84% | SW-620 colon -81.9% | MCF7 breast -41.4% | HCT-116 colon -79.6% | HCC-2998 colon -76% | KM12 colon -53.9%
inactive: BT-549 breast 64.6%

O=C(O)[C@@H](Cc1ccc2ccccc2c1)NC(=O)n1c2ccccc2c2ccccc21
active: MDA-MB-435 melanoma -53% | HCT-116 colon 9.76%
inactive: T-47D breast 70.7% | BT-549 breast 11.3% | SW-620 colon 27.3% | MCF7 breast 17.1% | HCC-2998 colon 21.4% | KM12 colon 18.5%

O=[N+]([O-])c1cc(NS(=O)(=O)c2ccccc2)ccc1NS(=O)(=O)c1ccccc1
inactive: T-47D breast 104% | BT-549 breast 74.9% | MDA-MB-435 melanoma 123% | SW-620 colon 84.4% | MCF7 breast 112% | HCT-116 colon 87.1% | HCC-2998 colon 99.3% | KM12 colon 103%

O=C(CSc1nc(-c2ccccc2)cc(=O)[nH]1)Nc1nc(-c2ccccc2)cs1
inactive: T-47D breast 71.8% | BT-549 breast 88% | MDA-MB-435 melanoma 105% | SW-620 colon 107% | MCF7 breast 76.9% | HCT-116 colon 90.3% | HCC-2998 colon 111% | KM12 colon 95.5%

C=Cc1cnc(Nc2ccc(OC)cc2)nc1NCCCNC(=O)C1CCC1
inactive: T-47D breast 66.8% | BT-549 breast 26.4% | MDA-MB-435 melanoma 70.3% | SW-620 colon 47.5% | MCF7 breast 53.6% | HCT-116 colon 21.5% | HCC-2998 colon 78.8% | KM12 colon 39.1%

CNC1=C([N+](=O)[O-])C(c2ccc(OC)cc2)C(C#N)=C(c2cccs2)O1 (configuration not stated)
inactive: T-47D breast 91.7% | BT-549 breast 117% | MDA-MB-435 melanoma 108% | SW-620 colon 106% | MCF7 breast 96% | HCT-116 colon 109% | HCC-2998 colon 109% | KM12 colon 103%

C/C=C(/C)n1cnc2c(Nc3ccccn3)nc(Cl)nc21
inactive: T-47D breast 93.6% | BT-549 breast 103% | MDA-MB-435 melanoma 107% | SW-620 colon 103% | MCF7 breast 99.9% | HCT-116 colon 104% | HCC-2998 colon 103% | KM12 colon 109%

Cc1ccc(C(=O)Nc2cccc(C#Cc3cccc4[nH]nc(N)c34)c2)cc1C(F)(F)F
inactive: T-47D breast 46.3% | BT-549 breast 86.6% | MDA-MB-435 melanoma 62.4% | SW-620 colon 65.4% | MCF7 breast 59.8% | HCT-116 colon 25.2% | HCC-2998 colon 51% | KM12 colon 64.3%

NC(=O)c1c(NC(=O)c2cccc(C(F)(F)F)c2)sc2c1CCC(=O)C2
inactive: HCC-2998 colon 16.1%
active: T-47D breast -3.77% | BT-549 breast -28.2% | MDA-MB-435 melanoma -12.2% | SW-620 colon -12.4% | MCF7 breast 5.02% | HCT-116 colon -28.2% | KM12 colon 0.496%

CCOC(=O)c1c(C)c2c(n1Cc1ccccc1)CSCC2=O
inactive: SW-620 colon 16.7% [100 µM] | HCC-2998 colon 17% [100 µM]
active: T-47D breast 1.4% [100 µM] | BT-549 breast -25.9% [100 µM] | MDA-MB-435 melanoma -9.11% [100 µM] | MCF7 breast -12.8% [100 µM] | HCT-116 colon -17.5% [100 µM] | KM12 colon -4.25% [100 µM]

O=C(Oc1ccc(CCl)cc1)c1ccccc1
active: T-47D breast -35.1% | BT-549 breast -97.9% | MDA-MB-435 melanoma -88.7% | SW-620 colon -49% | MCF7 breast -58.2% | HCT-116 colon -84.7% | HCC-2998 colon -75% | KM12 colon -79.1%

CNC1=CC(=O)c2c(C(=O)OC)c(C)[n+]([O-])c(C)c2C1=O
inactive: T-47D breast 52.4% | BT-549 breast 88.3% | SW-620 colon 42.5% | MCF7 breast 57% | HCT-116 colon 16% | HCC-2998 colon 50.1% | KM12 colon 61.3%
active: MDA-MB-435 melanoma -17.3%

Cc1nc2cc(O)c(O)cc2cc1Oc1ccc(NC(=O)Nc2ccc(Cl)c(Cl)c2)cc1
inactive: T-47D breast 62.2% | BT-549 breast 82.2% | MDA-MB-435 melanoma 54.2% | SW-620 colon 49.3% | MCF7 breast 76.2% | HCT-116 colon 44.6% | HCC-2998 colon 93.4% | KM12 colon 74.6%

N#CC1CCc2c(c(-c3ccc4nc(N)sc4c3)nc3ccc4[nH]ncc4c23)C1 (configuration not stated)
active: MDA-MB-435 melanoma -2.8%
inactive: T-47D breast 94% | BT-549 breast 65.5% | SW-620 colon 39.1% | MCF7 breast 21.7% | HCT-116 colon 25.6% | HCC-2998 colon 48.2% | KM12 colon 24.4%

CCCCNC(=O)Oc1ccc(/C(=C(/C)Cc2ccc(OC)cc2)c2ccc(OCCN3CCCCCC3)cc2)cc1
inactive: T-47D breast 38.8% | BT-549 breast 93.2% | MDA-MB-435 melanoma 90.5% | SW-620 colon 85.9% | MCF7 breast 27.3% | HCT-116 colon 54.9% | HCC-2998 colon 83.8% | KM12 colon 60.6%

O=S(=O)(NCCNc1nccc(-c2c(-c3cccc(O)c3)nc3occn23)n1)c1ccc(Br)cc1
inactive: T-47D breast 11.3% | BT-549 breast 45.1% | MDA-MB-435 melanoma 13.1% | SW-620 colon 34.8% | MCF7 breast 17.7% | HCT-116 colon 10.2% | HCC-2998 colon 50.7% | KM12 colon 27%

O=C1/C(=C/c2ccccn2)NC(=S)N1c1ccccc1Cl
inactive: T-47D breast 44.1% | BT-549 breast 83.8% | MDA-MB-435 melanoma 67.4% | SW-620 colon 37.9% | MCF7 breast 32.9% | HCT-116 colon 12.2% | HCC-2998 colon 85.9% | KM12 colon 67.4%

N#Cc1c(Nc2ccc(N3CCOCC3)cc2)nc(SCC(=O)c2ccc(Br)cc2)nc1-c1ccccc1
inactive: T-47D breast 102% | BT-549 breast 115% | MDA-MB-435 melanoma 109% | SW-620 colon 109% | MCF7 breast 94.8% | HCT-116 colon 87.9% | HCC-2998 colon 100% | KM12 colon 103%

COc1cc2c(cc1OCCCCN1CCN(C(=S)SCCC(C#N)(c3ccccc3)c3ccccc3)CC1)N=C[C@@H]1CCCN1C2=O
active: T-47D breast -13.3% | BT-549 breast -91.8% | MDA-MB-435 melanoma -17% | SW-620 colon -95.6% | MCF7 breast -93.4% | HCT-116 colon -62.1% | HCC-2998 colon -72.3% | KM12 colon -60.9%

C=CC(=O)Nc1ccc(Oc2nccc(Nc3nnc(-c4ccc(C)cc4)s3)n2)cc1
inactive: T-47D breast 89.2% | BT-549 breast 73.4% | SW-620 colon 49.5% | MCF7 breast 80.6% | HCT-116 colon 94.9% | HCC-2998 colon 110% | KM12 colon 84%
active: MDA-MB-435 melanoma 0.25%

O=C(/C=C/C12c3ccccc3C(c3ccccc31)C1C(=O)NC(=O)C12)c1ccc(Br)cc1 (configuration not stated)
inactive: T-47D breast 36.8% | BT-549 breast 46.1% | MDA-MB-435 melanoma 18.5% | SW-620 colon 15.3% | MCF7 breast 10.1% | HCT-116 colon 26.6% | HCC-2998 colon 95.3% | KM12 colon 55.5%

Cc1nn(-c2ccccc2)c(N)c1N=C1NC(=O)/C(=C/c2ccc(Br)cc2)S1
inactive: T-47D breast 85.3% | BT-549 breast 78.6% | MDA-MB-435 melanoma 49.7% | SW-620 colon 84.2% | MCF7 breast 78.2% | HCT-116 colon 68% | HCC-2998 colon 111% | KM12 colon 76%

Cc1ccc(C(=O)c2ccc(CC(=O)N=Nc3c(O)[nH]c4ccc(Br)cc34)n2C)cc1
inactive: T-47D breast 74.5% | BT-549 breast 100% | MDA-MB-435 melanoma 98.7% | SW-620 colon 91.2% | MCF7 breast 86.9% | HCT-116 colon 86% | HCC-2998 colon 124% | KM12 colon 97.9%

O=C(N/N=C\c1ccccc1S(=O)(=O)O)N/N=C/c1ccccc1S(=O)(=O)O
inactive: T-47D breast 102% | BT-549 breast 118% | MDA-MB-435 melanoma 105% | SW-620 colon 91.9% | MCF7 breast 93.4% | HCT-116 colon 106% | HCC-2998 colon 104% | KM12 colon 94.1%
